Screens deposited in PubChem BioAssay by several laboratories.
Compounds with a hit are over-represented: about 4.5% of the library has one in this group of screens.
FBA Mtb inh = inhibits M. tuberculosis FBA enzyme; P9WQA3; purified M. tuberculosis FBA, fluorescence read-out; inhibition, % at 1 µM; actives 2.3% (n = 360,000);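 note: 0% = vehicle and 100% = reference inhibitor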
Target sequence (P9WQA3 whole entry, looked up): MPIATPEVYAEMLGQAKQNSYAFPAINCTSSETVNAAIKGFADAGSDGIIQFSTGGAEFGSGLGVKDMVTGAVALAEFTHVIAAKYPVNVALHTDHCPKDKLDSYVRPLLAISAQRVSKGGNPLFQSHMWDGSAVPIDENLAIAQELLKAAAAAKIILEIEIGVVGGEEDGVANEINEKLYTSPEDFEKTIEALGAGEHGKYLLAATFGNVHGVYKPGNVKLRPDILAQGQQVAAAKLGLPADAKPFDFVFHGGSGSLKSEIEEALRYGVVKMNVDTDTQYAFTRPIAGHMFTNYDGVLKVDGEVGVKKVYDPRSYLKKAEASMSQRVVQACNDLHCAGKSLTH
GDH-TPI counter-1 = counter-screen for M. tuberculosis FBA inhibitors: GDH-TPI coupled enzymes; GDH-TPI coupled enzyme counterscreen, NADH absorbance; inhibition, % at 4.8 µM; actives 1.2% (n = 360,000); in the data active = inhibition above about 30%;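 note: 0% = DMSO wells and 100% = wells lacking the enzyme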
BJeLR lethal = BJeLR cell viability loss. BJeLR (HRASV12) viability, CellTiter-Glo ATP luminescence, 48 h. actives 0.17% (n = 300,000). inhibition, % (no concentration beside the values); in the data active = inhibition above about 50%
PrP UTR inh = inhibition of PrP 5' UTR reporter expression; cell-based PrP 5' UTR mRNA reporter, plate reader; inhibition, % (test concentration not listed); actives 0.35% (n = 340,000); in the data active = inhibition above about 52%; note: 0 = median of the neutral control wells
PrPC TRFRET = cell surface PrPC inhibition, primary TR-FRET screen; P04156; TR-FRET read-out; inhibition, % at 13.8 µM; actives 0.43% (n = 370,000); AID 720596; in the data active = inhibition above about 24%; note: 0% = median of the test wells and 100% = reference compound wells
PfHsp40 rescue = restores yeast growth despite PfHsp40 toxicity. S. cerevisiae expressing PfHsp40, growth rescue, ATP luminescence. growth rescue, % at 12.5 µM. actives 0.68% (n = 340,000). AID 504582; in the data active = growth rescue above about 28%, passing the limit was not always enough;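 note: yeast W303a lacking pdr1 and pdr3 grown in galactose medium; growth measured after three days at 30 °C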
Mtb FBA confirm = confirmation of M. tuberculosis fructose-bisphosphate aldolase inhibitors; shares compounds with FBA Mtb inh; purified M. tuberculosis FBA, fluorescence read-out; actives 78% (n = 5,600); inhibition, % at 1 µM; AID 651616;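 note: 0% = vehicle wells and 100% = reference inhibitor wells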
GDH-TPI counter-2 = counter-screen for M. tuberculosis FBA inhibitors: GDH-TPI coupled enzyme inhibition | shares compounds with FBA Mtb inh | GDH-TPI coupled enzyme counterscreen, fluorescence | inhibition, % at 1 µM | actives 81% (n = 5,600) | AID 652141; in the data active = inhibition above about 10%
The depositor's hits bear a star; . = not tested or not shown; + = active, no number. Cut-off read from the data, not from the text of the source, unless noted: active = inhibition above about 27%; inactive = the rest.

SMILES	FBA Mtb inh	GDH-TPI counter-1	BJeLR lethal	PrP UTR inh	PrPC TRFRET	PfHsp40 rescue	Mtb FBA confirm	GDH-TPI counter-2
COCCNC(=O)c1cc2c(-c3ccccc3F)nn(C)c2s1	35.1*	15.9	-0.6	-15.1	1.8	1.0	116.9*	88.0*
CCCC(=O)Nc1ccc(-c2nc3cc(C)c(C)cc3o2)cc1	87.0*	23.7	6.9	-78.0	11.1	0.7	40.2*	40.0*
CC(C)CNC(=O)CC1Oc2ccccc2NC1=O (stereo not given)	.	.	.	.	-5.5	.	.	.
O=C(c1ccc(Cl)c(Cl)c1)N1CCN(c2ccnc3cc(Cl)ccc23)CC1	.	.	.	.	8.2	.	.	.
CCOc1ccc(Br)cc1CNc1ccc2c(c1)OCCO2	1.4	3.8	-3.1	-3.8	4.7	-0.4	.	.
Cc1cc(N=Cc2c(O)n(-c3ccc4c(c3)OCO4)c(=O)c3ccccc23)ccn1	38.1*	6.1	-10.5	-9.8	16.7	0.2	+	+
Cc1cc(/C=N/NC(=O)Cn2c3ccccc3c(=O)c3ccccc32)c(C)n1-c1ccccc1	66.1*	8.6	-2.9	-17.9	0.2	-1.3	+	+
CCCC(=O)OC12CCCN(C1)/C(=C/c1cccc(Cl)c1)C2 (stereo not given)	.	.	.	.	-5.0	.	.	.
COc1ccc(OC)c(/C=N/NC(=O)CNC(=O)c2ccc(S(=O)(=O)N3CCCC3)cc2)c1	35.8*	2.6	-5.5	-39.1	2.4	-0.5	164.7*	120.8*
COC(=O)c1ccc2nc(C3CCCCC3)c(Cc3ccccc3)n2c1	2.4	.	.	.	3.0	.	.	.
CC(C)c1cc(=O)n2c(nc3ccccc32)[nH]1	44.7*	2.9	7.7	-7.3	3.2	-0.3	119.1*	107.6*
Cc1cc[n+](-c2[nH]c(=O)sc2/C=N/N=C(\[O-])c2ccccc2)cc1C	-5.0	11.2	-1.7	-20.7	-12.1	-0.5	.	.
COc1ccc2oc(C(=O)OCC(=O)NC3(C#N)CCCC3)c(C)c2c1	34.7*	-2.9	4.1	-23.9	0.3	.	+	+
Cc1ccc2nc(-c3ccccn3)oc2c1	103.1*	17.3	-11.4	-19.4	2.7	-0.9	41.7*	30.4*
CCOC(=O)N1CCN(Cc2cc(Cl)c3cccnc3c2O)CC1	.	.	14.9	.	-6.5	.	.	.
COCCN1CCn2c(nc3cc(NC(C)=O)ccc32)C1	29.5*	3.3	-4.0	-9.0	8.0	-0.3	6.7	4.3
CCc1ccc(NC(=O)CN(C)S(=O)(=O)c2ccc3[nH]c(=O)oc3c2)cc1	3.7	-0.5	2.6	2.5	.	0.7	.	.
COc1ccccc1[C@@H]1C(c2cccc(C)c2)=NN(c2ccc(Br)cc2)[C@H]1C(=O)N1CCOC1=O	14.5	9.1	.	-13.0	-3.1	-0.1	.	.
CN(CCO)C(=O)C1CCN(c2ncc(C(F)(F)F)cc2Cl)CC1	40.6*	4.5	1.8	-33.9	6.5	-1.0	79.5*	62.5*
CCOC(=O)c1[nH]c2cc(OC)c(OC)cc2c1NC(=O)CCN1CCSCC1	106.6*	20.0	5.8	-44.4	3.0	-1.0	125.8*	114.7*
CCCCOc1ccc(C(=O)N/C(=C/C=C/c2ccccc2)C(=O)O)cc1	-0.7	22.3	1.6	-11.1	-9.4	-0.1	.	.
O=[N+]([O-])c1ccc(C[n+]2c(-c3ccccc3)cc(-c3ccccc3)cc2-c2ccccc2)cc1	67.0*	-10.8	-6.7	0.7	-29.7	1.1	+	+
CCCCc1cc(=O)oc2cc(C)cc(OCC(=O)Nc3ccccn3)c12	33.7*	13.6	2.3	-43.5	-9.0	1.1	9.4	2.3
COc1ccc(C(C(=O)NC(C)(C)C)N(C(=O)Cn2nnc3ccccc32)c2cccc(C(C)=O)c2)cc1O (stereo not given)	0.4	-1.3	-9.8	4.2	-2.1	0.2	.	.
CCN(CC)CCN(Cc1cc2cc3c(cc2[nH]c1=O)OCO3)C(=S)NC	101.5*	23.4	-10.0	-21.6	-3.0	1.6	64.2*	54.9*
CCOC(=O)c1cnc2ccc(C)cn2c1=O	64.8*	9.1	3.7	-24.0	-13.9	-0.4	18.0	6.3
COc1ccc(CN(CC2CCC(C(=O)O)CC2)C(=S)Nc2cccc(C)c2)cc1 (stereo not given)	-1.4	-4.2	2.5	-20.8	1.7	-0.7	.	.
